In the library only some 7.5% were active in any assay of this set; here they are far more common.
ELG1 genotoxic – genotoxicity induction in ELG1-luciferase HEK293T cells; AID 504466; Potency, µM (titrated, usually from 46 µM), for inactives: at the highest dose activity change, positive = activation, actives largely listed as activators; hit rate 1.3% among 330,000; HEK293T ELG1-luciferase reporter, luminescence, 16 h; note: % of control where 0% means no effect; nearly all actives have a fitted effect of over 60% in size
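Cells (2,000/well) expressing the ELG1-luciferase fusion are dosed by pin tool and kept 16 hr at 37 °C, 5% CO2. Signal comes from ONE-Glo luciferase reagent after 30 min at room temperature.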
Rab9 prom act – Rab9 promoter activation; Huh7 Rab9 promoter-luciferase reporter, luminescence, 24 h; Potency, µM (doses to about 9.22 µM), without a hit: top-dose activation, negative = inhibition, usual class: activators; hit rate 2.8% among 320,000; note: % of control where 0% means no effect; nearly all actives have a fitted effect of over 60% in size
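Rab9 promoter-driven luciferase in stably transfected Huh7 cells; 1500 cells/well rested 2 h, exposed to compound in DMSO for 24 h at 37 °C, 5% CO2. Luminescence read 10 min after adding luciferase reagent at ambient temperature.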
SMN2 splice enh – SMN2 splice variant enhancement; HEK293 SMN2-luciferase splicing reporter, luminescence, 30-36 h; Potency, µM (series often up to 46.1 µM), inactives show at the top dose activity change, positive = activation, most hits filed as activators; hit rate 2.8% among 210,000; AID 1458; note: % of control where 0% means no effect; nearly all actives have a fitted effect of over 55% in size
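qHTS luciferase splicing reporter: luminescence rises when SMN2 exon 7 is included in transfected HEK293 cells. Compound exposure lasted 30-36 h at 37C, with 4.5 mM final sodium butyrate as control, followed by a ONE-Glo read.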
Luc counter – blocks Kinase-Glo luciferase, a counter-screen artifact; Potency, µM (doses to about 38.3 µM), inactives show at the top dose activity change, negative = inhibition, usual class: inhibitors; hit rate 0.28% among 200,000; Kinase-Glo luciferase, ATP luminescence, 8 min; note: % is set by controls: 0 for no effect and ±100 for the full control effect; nearly all actives have a fitted effect of over 60% in size
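Light output from Kinase-Glo luciferase with luciferin and 10 uM ATP in 50 mM imidazole pH 7.2, KCl, MgCl2, Tween 20, BSA; compound pin-delivered, 8-min ambient incubation, then luminescence read.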
NPC1 promoter act – NPC1 promoter activation | Huh7 NPC1 promoter luciferase reporter, 24 h | Potency, µM (doses to about 9.22 µM), inactives show at the highest dose activation, actives largely listed as activators | hit rate 2.4% among 320,000; note: % of control where 0% means no effect; nearly all actives have a fitted effect of over 60% in size
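Readout is luciferase luminescence, reflecting NPC1 promoter activation in stably transfected Huh7 cells after 24 h compound exposure at 37 °C in reduced-serum medium with 10% FBS.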
FLuc counter – inhibits or activates purified firefly luciferase, miR-21 counter-screen; P08659; purified FLuc, Km substrates, luminescence inhibition; Potency, µM (highest dose often 57.5 µM), for inactives: at the top dose activity change, negative = inhibition, actives largely listed as inhibitors; hit rate 6.9% among 360,000; AID 588342;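 note: plate controls were vehicle for no effect and reference inhibitor for full effect; nearly all actives have a fitted effect of over 55% in size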
Target sequence (P08659 whole entry, looked up): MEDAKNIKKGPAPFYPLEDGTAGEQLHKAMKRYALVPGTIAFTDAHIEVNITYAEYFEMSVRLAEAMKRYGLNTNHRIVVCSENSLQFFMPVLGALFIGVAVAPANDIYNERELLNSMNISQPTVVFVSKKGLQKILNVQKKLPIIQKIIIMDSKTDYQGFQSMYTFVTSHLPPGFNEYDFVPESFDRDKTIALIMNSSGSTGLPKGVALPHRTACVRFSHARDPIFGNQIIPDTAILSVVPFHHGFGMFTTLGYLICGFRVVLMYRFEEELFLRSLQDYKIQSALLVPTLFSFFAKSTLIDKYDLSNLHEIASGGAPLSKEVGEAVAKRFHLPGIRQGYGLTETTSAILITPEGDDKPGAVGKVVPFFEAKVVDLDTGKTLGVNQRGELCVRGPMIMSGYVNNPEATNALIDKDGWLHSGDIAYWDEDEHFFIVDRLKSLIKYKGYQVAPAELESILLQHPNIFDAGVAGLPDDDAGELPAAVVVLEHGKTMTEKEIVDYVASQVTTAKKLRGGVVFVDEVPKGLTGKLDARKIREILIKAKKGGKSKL
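Biochemical qHTS of compounds, final roughly 60 µM downward over six points, against 10 nM purified firefly luciferase using Km concentrations of substrates (10 uM D-luciferin, 10 uM ATP) in Tris acetate pH 7.5 buffer; luminescence output.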
Active calls of the source: *; ? = inconclusive; nt = not tested or not shown; [ ] = another dose, or the depositor's remark. Calls come from the whole dose curve; as a rule, active = well fitted curve in the direction sought with a large enough effect; inconclusive = small, poorly fitted or top-dose-only effect, or another doubt; inactive = no such curve, though single readings can be large; an effect the other way counts as inactive or inconclusive. Potency is the fitted concentration of half-maximal effect.

SMILES	ELG1 genotoxic	Rab9 prom act	SMN2 splice enh	Luc counter	NPC1 promoter act	FLuc counter
Cc1cc(C)c(Cn2c3ccccc3c3cnn(CC(=O)N4CCCCCC4)c(=O)c32)c(C)c1	nt	nt	3.4%	nt	nt	-5.6%
O=C(COC(=O)c1c2c(nc3ccccc13)/C(=C/c1ccco1)CC2)NC1CCCC1	-2.2%	27.1%	27.7%	-6.1%	18.8%	5.36µM*
Cc1ccccc1CN1CCN(c2nc3ccccc3s2)CC1	20.6µM*	1.41µM*	nt	nt	1.58µM*	4.78µM*
COc1ccccc1C(=O)OCc1cc(=O)n2c(C)csc2n1	nt	nt	nt	nt	nt	19µM*
FC(F)Sc1ccc(NC(=S)NCC2CCCCC2)cc1	?	8.2%	24.9%	-2.0%	8.1%	23.9µM*
CCN(CC(=O)NCc1ccc(Cl)cc1)C(=O)/C=C/c1ccc(Cl)c([N+](=O)[O-])c1	-6.3%	1.6%	nt	nt	12.9%	9.53µM*
COc1cccc(CNC(=O)c2c(O)nc3ccccn3c2=O)c1	nt	nt	-0.8%	nt	nt	-0.7%
CC(C)(C)c1ccc(/C=N/n2cnnc2)cc1	8.0%	-8.3%	12.4%	-1.2%	0.9%	19µM*
O=C(CSc1n[nH]c(-c2ccc(F)cc2)n1)N1CCN(c2ccc(F)cc2)CC1	nt	nt	nt	nt	nt	-4.1%
C/C(=N/NS(=O)(=O)c1ccc(Cl)cc1)c1cccc(NC(=O)c2ccc(Cl)cc2Cl)c1	0.1%	4.4%	7.9%	-1.9%	-0.4%	16.9µM*
CC1=CN2C(=N)/C(=C/c3ccc(Sc4ccc(Cl)cc4)o3)C(=O)N=C2S1	-1.2%	0.9%	-35.6%	3.0%	-2.4%	-0.8%
COc1ccc(CCNc2nc(-c3ccccn3)cs2)cc1OC	-4.8%	13.2%	nt	nt	-5.4%	-18.0%
C=CCN1C(=O)S/C(=C\c2ccc3c(c2)n(C)c(=O)n3C)C1=O	?	20.7%	?	-2.5%	9.1%	-13.0%
C/C(=N\OC(=O)c1ccc(Cl)cc1)c1nccs1	1.0%	0.6%	-18.9%	-15.1%	0.7%	0.477µM*
O=C(OCC(=O)N1CCN(C(=O)c2ccco2)CC1)c1cc(-c2ccc(Cl)c(Cl)c2Cl)nc2ccccc12	-4.8%	3.6%	-8.9%	2.2%	0.9%	-12.3%
CN(C(=O)c1cccc(COc2ccc(Cl)cc2Cl)c1)c1ccccc1	2.06µM*	1µM*	3.16µM*	0.7%	0.631µM*	12µM*
CCOc1ccc(-c2cc(CCCC(=O)NCc3cccnc3)no2)cc1	?	?	13.4%	3.6%	?	10.7µM*
c1ccc(CNc2ncnc3nc[nH]c23)cc1	-4.8%	2.5%	-3.4%	-0.4%	1.2%	-2.1%
CC(C)Oc1ccc(C(=O)NCc2cccs2)cc1	?	?	21.5%	-1.5%	29.8%	13.5µM*
N/C(=N\OC(=O)c1ccc(Br)cc1)c1ccncc1	?	?	?	-20.3%	?	4.78µM*
O=S(=O)(c1ccc(Cl)cc1)c1nc(-c2ccco2)oc1SCc1ccc(F)cc1	nt	nt	-49.2%	nt	nt	-8.6%
O=c1[nH]c2ccccc2cc1-c1noc(-c2cccnc2)n1	-2.0%	24.0%	-5.2%	-0.5%	23.0%	?
Cc1ccccc1NC(=O)/C(C#N)=C/c1ccc(-c2ccc(Cl)c(C(=O)O)c2)o1	11.9%	3.16µM*	nt	nt	2.82µM*	19µM*
COc1cc(C(=O)NNC(=O)c2ccc3c(c2)OCCO3)cc(OC)c1OC	0.5%	nt	nt	nt	nt	nt
O=C(O)CCC(=O)N1N=C(c2ccccc2)CC1c1ccc2nccnc2c1 (stereo not drawn)	2.6%	2.5%	3.6%	-0.9%	-1.2%	-1.7%
Cc1cc2nc(C)c(Cl)c(=O)n2[nH]1	4.5%	-2.3%	20.4%	-0.9%	6.9%	-17.9%
CC1Cc2ccccc2N1C(=O)CSc1nnc(-c2cccc(Cl)c2)o1 (stereo not drawn)	nt	nt	nt	nt	nt	-9.8%
C/C(=N\N=c1/sc2ccccc2n1C)c1ccccn1	?	?	?	-1.4%	?	16.9µM*
CCN(CC)CCCNC(=O)Cn1c(-c2cccs2)cc2cc(Cl)ccc21	nt	nt	nt	nt	nt	1.9%
